Several values for one entry are separate records, joined by “and”; a condition that tells them apart may be missing. Equal entries are not always repeated. Results filed as inconclusive are left out. Activity calls are given as the source filed them. Calls follow the shape of the dose curve; as a rule, active = well fitted activation curve with a large enough effect; inconclusive = small, poorly fitted or top-dose-only effect; inactive = no such curve, though single readings can be large or run the other way.
Potency is read from the fitted curve at half-maximal effect.

Chain of Cellular tumor antigen p53 (Homo sapiens) (P04637 whole entry, looked up): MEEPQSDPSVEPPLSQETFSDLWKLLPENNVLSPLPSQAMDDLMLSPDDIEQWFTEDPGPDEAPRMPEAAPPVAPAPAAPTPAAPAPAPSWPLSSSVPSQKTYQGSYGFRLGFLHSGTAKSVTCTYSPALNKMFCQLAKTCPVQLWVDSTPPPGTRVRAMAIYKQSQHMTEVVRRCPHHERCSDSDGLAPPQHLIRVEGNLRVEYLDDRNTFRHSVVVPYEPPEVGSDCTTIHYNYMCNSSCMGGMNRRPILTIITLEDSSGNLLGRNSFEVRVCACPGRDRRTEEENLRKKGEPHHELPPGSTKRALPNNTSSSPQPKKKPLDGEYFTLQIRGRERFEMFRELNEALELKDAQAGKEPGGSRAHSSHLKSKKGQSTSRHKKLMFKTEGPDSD

This experiment has as its target Cellular tumor antigen p53 (Homo sapiens) (UniProt P04637). Put plainly: Primary qHTS for small molecule compounds that upregulate eGFP-tagged delta133p53alpha (in N-terminal) cells. (AID 2060322). Also: nearly all actives have a fitted effect of over 75% in size.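 As to activation: cells pre-induced with doxycycline then dosed without doxycycline; series mostly up to about 56 µM; 0% = DMSO vehicle and 100% = reference activator.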 As to conditions: NCI-H358 eGFP-delta133p53alpha fluorescence, 24 h; activation: active compounds read high. Summed up: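 NCI-H358 cells pre-induced 24 h with 10 ng/ml doxycycline for eGFP-delta133p53alpha, plated dox-free and exposed 24 h at 37C to titrated compounds. Fixed, Hoechst-stained; gated GFP peak intensity by laser scanning cytometry, normalized to DMSO (0%) and 57.5 uM 5-azacytidine (100%).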
A general note: In qHTS, concentration-response curves come from the screen itself.
Take `C[C@H](CCC(=O)O)[C@H]1CC[C@H]2[C@H]3[C@@H](CC[C@]12C)[C@@]1(C)CC[C@@H](O)C[C@H]1C[C@@H]3O`: the activation is -8.06% (inactive).
`O=C(CCl)Nc1ccc(S(=O)(=O)c2ccc(NC(=O)CCl)cc2)cc1`: the activation was 4.47% (inactive).
`COc1ccccc1N1CCN(CCCCNC(=O)c2ccc(-c3ccc(C(C)=O)cc3)cc2)CC1`: the activation was -10.9% (inactive).
As for `FC(F)(F)c1ccc(C=Cc2nc(COc3ccc(CCCCn4ccnn4)cc3)co2)cc1`, the Potency was 24.3 µM (active).
Consider `CN(C)CCOc1ccc(C(=C(CCCl)c2ccccc2)c2ccccc2)cc1`, for which the activation is 17.8% (inactive).
Regarding `O=C(CN1CCN(Cc2ccc3c(c2)OCO3)CC1)N1c2ccccc2Sc2ccccc21`, the activation is 1.69% (inactive).
For `Cc1cccn2c(=O)c(-c3nnn[nH]3)cnc12`, the activation was -7.34% (inactive).
Same read-out and setting: next, `C=CCCCCCCCCC(=O)O`: -20.9% (inactive); `CC=CCC=CCCC(=O)[C@H]1O[C@@H]1C(N)=O`: -3.35% (inactive).
Same read-out and setting: for `Cc1cccc(C)c1NC(=O)CC12CCCN1CCC2` the value was 5.86% (inactive); for `CCCCCCCCCCCCCCC[C@H](O)[C@@H](N)CO`, 18.4% (inactive).
As to `COc1cc2nc(Cl)nc(N)c2cc1OC`, the activation is -37.9% (inactive).
For `CN1C(=O)CC(C)(c2ccccc2)C1=O` (centres undefined), the activation was 23.4% (inactive).
Regarding `Nc1ccc2cc3ccc(N)cc3nc2c1`, the activation is -35.1% (inactive).
Same read-out and setting: for `C[C@@H]1CCN(C(=O)[C@H](CCCN=C(N)N)NS(=O)(=O)c2cccc3c2NC[C@H](C)C3)[C@@H](C(=O)O)C1` the value was 2.82% (inactive); for `CC1(C)OC(=O)Nc2ccc(Br)cc21`, 3.95% (inactive); for `CCOC(=O)N1CCN([N+]([O-])=NOc2ccc([N+](=O)[O-])cc2[N+](=O)[O-])CC1`, 8.17% (inactive).
On the same count and under the same terms, for `CC(C)OC(=O)OCOP(=O)(CO[C@H](C)Cn1cnc2c(N)ncnc21)OCOC(=O)OC(C)C` the value was -1.51% (inactive) and -14.1% (inactive); for `CCCCCCCC/C=C/C(=O)O`, -2.82% (inactive); for `C=C1C(=CC=C2CCC[C@]3(C)[C@@H]([C@H](C)CCCC(C)(C)O)CC[C@@H]23)C[C@@H](O)C[C@@H]1O`, -4.26% (inactive).
On to `CCc1cc2cc(OC)c(OC)cc2c(Cc2ccccc2)n1`, for which the activation is -22.6% (inactive).
As to `O=C(C=Cc1cccc(S(=O)(=O)Nc2ccccc2)c1)NO`, the activation was 49% (inactive).
As to `O=C1Nc2ccc(I)cc2C1=Cc1cc(Br)c(O)c(Br)c1`, the Potency was 24.3 µM (active).
Turning to `O=c1cc(CO)occ1O`, the activation is -9.6% (inactive).

These data come from PubChem BioAssay (NCATS).
